Assay outcomes from PubChem BioAssay.
This is a sample that favours compounds with a hit; in the whole collection about 6.1% have one here.
D1 antagonist: blocks dopamine activation of the human D1 receptor. 360,000 tested, 3.2% active. P21728. activity change, negative = inhibition, % at 10 µM. AID 504652. HEK293 TREx D1 cells, calcium flux, dopamine EC80; stronger effect = lower value; in the data active = activity change below about -30%; note: % is set by controls: 0 for no effect and ±100 for the full control effect
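Antagonism measured as reduced calcium response to an EC80 dopamine addition following 180 s compound pre-read; cells were inducible HEK293 Trex D1 plated overnight at 30 C, read kinetically at 1 cycle/sec.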
D1 agonist: agonists of human D1 dopamine receptor; 360,000 tested, 1% active; activation, % at 2 µM; HEK293 T-REx D1 cells, calcium flux, agonist mode; in the data active = activation above about 30%; note: 0% is about no effect
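Agonism was scored from calcium flux recorded over 180 s (1 read/s) after pintool compound addition, following a 10-cycle baseline. Cells were inducible force-coupled HEK293 TREx D1, plated overnight at 30 C and loaded with no-wash calcium dye.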
D1 PAM: enhances dopamine response at the human D1 receptor. P21728. potentiation, % at 10 µM. 360,000 tested, 0.036% active. HEK293 TREx D1 cells, calcium flux, dopamine EC20 potentiation; in the data active = potentiation above about 30%; note: 0% is about no effect
D3 antag: D3 dopamine receptor (human) antagonism. D3R cells, DiscoveRx beta-arrestin luminescence, antagonist mode; stronger effect = lower value. 360,000 tested, 2.5% active. max response, negative = inhibition, %; in the data active = max response below about -50%; note: % is set by controls: 0 for no effect and ±100 for the full control effect
Target sequence (P35462 whole entry, looked up): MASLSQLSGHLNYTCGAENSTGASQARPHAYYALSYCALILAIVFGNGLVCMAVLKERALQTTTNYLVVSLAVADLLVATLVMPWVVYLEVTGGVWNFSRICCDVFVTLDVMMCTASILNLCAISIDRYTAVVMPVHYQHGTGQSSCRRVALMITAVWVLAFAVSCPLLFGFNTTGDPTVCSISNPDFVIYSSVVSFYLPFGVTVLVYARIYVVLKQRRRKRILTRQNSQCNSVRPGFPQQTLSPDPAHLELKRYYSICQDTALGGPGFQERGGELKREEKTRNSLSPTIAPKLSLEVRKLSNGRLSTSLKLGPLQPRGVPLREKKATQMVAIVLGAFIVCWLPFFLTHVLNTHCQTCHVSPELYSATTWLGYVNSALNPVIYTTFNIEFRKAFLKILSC
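Cells expressing the human receptor were seeded at 1500 cells/well, incubated overnight at 37 degrees C in 5% CO2, then exposed to library compounds with dopamine controls for 90 minutes at 37 degrees C before luminescent detection.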
DRD3 agonist: D3 dopamine receptor (human) agonism. P35462. D3R DiscoveRx beta-arrestin cells, luminescence, 90 min. max activation, %. 410,000 tested, 0.58% active. AID 652048; in the data active = max activation above about 30%; note: 0% is about no effect
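Cells at 1500/well, incubated overnight, then treated with pinned compounds (dopamine as control) for 90 min at 37 degrees C. DiscoveRx reagent added for 30 - 60 minutes at room temperature; luminescence read.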
Numbers without * were called inactive; ? = inconclusive; / = not tested or not shown; ! = not active in a repeat.

SMILES	D1 antagonist	D1 agonist	D1 PAM	D3 antag	DRD3 agonist
Cc1ccc2nc(/C(C#N)=C/c3ccc(-c4cccc([N+](=O)[O-])c4)o3)[nH]c2c1	1	47*	-3	-7	-14
Cc1cc(NC(=O)c2cccc(C(=O)Nc3cc(C)on3)n2)no1	-5	3	5	-24	-7
CCOC(=O)c1ccc(NC(=O)CC2COc3ccccc3O2)cc1 (stereo unspecified)	-30*	0	1	22	-6
Cc1cc(C(=O)CSc2nnc3c(Cl)cc(Cl)cn23)c(C)n1C	-31*	1	3	11	1
Cc1ccccc1C(=O)OC1CCN(C)CC1	2	4	-5	-11	-31
COc1ccc(N2CCN(C(=O)C(=O)c3c[nH]c4ccccc34)CC2)cc1	-15	3	0	-12	3
CCn1c(SCC(=O)N/N=C/C=C\c2ccco2)nc2ccccc21	-35*	3	-6	-28	0
CSCCC(NC(=O)COc1ccccc1)C(=O)N1CCC(C(N)=O)CC1 (stereo unspecified)	-31*	1	/	7	-4
O=C1c2ccccc2C(=O)C1c1ccc(O)cc1	-20	1	-2	10	7
N#CNC(=Nc1cccc(F)c1)SCc1ccccc1F	-40*	20	-4	18	0
Cc1ccc2oc3c(c(=O)c2c1)C(c1cccc(O)c1)N(Cc1ccccc1Cl)C3=O (stereo unspecified)	-55*	1	1	/	-6
CCCCCCCCCCCC(=O)NC(C(=O)OCC)C(O)c1cccc([N+](=O)[O-])c1 (stereo unspecified)	/	/	/	4	32*
COc1ccc(OC)c(C2C(C(=O)N3CCCCC3)=C(C)Nc3nc4ccccc4n32)c1 (stereo unspecified)	8	-1	1	/	-12
Clc1cccc(-n2ncc3c(NC4CCCCC4)ncnc32)c1	38	-1	0	/	-15
CC(=O)NCCNC(=O)CCCn1c(=O)[nH]c2ccsc2c1=O	4	-1	1	/	-1
CCCN(CCC)C(=O)CSc1nc2n[nH]c(C)c2c(=N)n1-c1ccc(OCC)cc1	4	4	2	-50*	2
O=C1CC(c2ccc(F)cc2)Sc2ccccc2N1 (stereo unspecified)	-11	-2	-5	-13	-24
CCOC(=O)c1cccc(NC(=O)c2cc3ccccc3o2)c1	-42*	6	4	?	-3
O=C(CSc1nnc(-c2ccccc2Br)n1-c1ccccc1)c1ccc(F)cc1	8	2	-3	/	0
Cc1cc(C(F)F)n2ncc(C(=O)NCc3ccccc3F)c2n1	-32*	2	-4	6	2
COCC(=O)N1c2nc(C(C)C)nn2C2(CCCCC2)[C@@H]2CCCC[C@@H]21	4	-1	0	/	-12
Cc1cc(OCCCCCN2CCCC2)ccc1Cl	/	14	-5	-25	-28
CC(C)C(=O)N1CCN(c2ccc(NC(=O)c3ccc([N+](=O)[O-])o3)cc2)CC1	-2	4	-1	?	-7
Nc1nc(-c2cccnc2)nc(N2CCCCC2)n1	0	2	1	5	33*
COc1ccc2cc(-c3nc4ccc(C(=O)O)cc4[nH]3)c(=O)oc2c1	7	2	-1	/	-1
SMILES	D1 antagonist	D1 agonist	D1 PAM	D3 antag	DRD3 agonist
O=S(=O)(Nc1c(S(=O)(=O)c2ccccc2)c2nc3ccccc3nc2n1C1CCCCC1)c1ccccc1	-12	0	-1	-70*	6
COc1cccc(CNC(=O)CCNS(=O)(=O)c2cccc3nsnc23)c1	-73*!	1	-1	11	0
O=C(NCCCN1CCN(c2ccc(F)cc2)CC1)C1CCCN(c2ncnc3c2nc2n3CCCCC2)C1 (stereo unspecified)	6	1	-10	-55*	-11
CC(C)CCn1c(SCc2cccc(F)c2)nc2ccsc2c1=O	14	12	3	/	11
O=C(CNC(=O)c1ccc(Cl)cc1)NC1CCCCC1	-10	1	11	-59*	-19
COc1ccc(-c2[nH]c(-c3ccccc3)nc2SCC(=O)Nc2ccc3c(c2)OCO3)cc1	-12	0	-1	/	-5
CSc1nc(C)cc(Nc2c(C)cc(C)cc2C)n1	-17	4	-2	/	16
Cc1cccc(NC(=O)CSc2nnc(-c3cccs3)o2)c1	7	0	2	/	-22
CS(=O)(=O)N1CCC(n2c(C(F)(F)F)nc3cccnc32)CC1	15	1	3	/	6
CCOC(=O)c1c(NC(=O)CN2C(=O)C(=O)N(C(C)C)C2=O)sc(C)c1CC	-14	6	-14	5	0
COc1cccc(CN2CCCC(C(=O)c3ccc4c(c3)OCO4)C2)c1OC (stereo unspecified)	-7	5	-5	-15	-10
O=C(NCc1ccc2c(c1)OCO2)c1ccc2c(c1)N(Cc1ccccc1F)C(=O)c1ccccc1S2=O (stereo unspecified)	-13	3	-3	/	5
COc1ccc(-c2csc(-c3nc(-c4ccc(Br)s4)cs3)n2)cc1F	-4	1	1	/	-2
CCc1ccccc1NC(=O)c1sc(-n2nc(C)c(Cc3ccccc3)c2C)nc1C	-3	9	1	/	-23
Fc1ccc(Cn2c(-c3cccc(Br)c3)nc3ccccc32)cc1	/	19	-3	/	0
COC(=O)COc1ccc2occ(C(C)=O)c2c1	-17	4	3	-105*	-8
COc1ccc(-c2cnnc(N/N=C/c3ccc(O)c(OC)c3)n2)cc1	8	1	0	13	32*
CC(C)n1[nH]c2ccccc2c1=O	/	/	/	-66*	-16
COc1ccc(-c2nn(C)c3sc(C(=O)Nc4cccc(F)c4)cc23)cc1OC	0	7	-6	/	-24
O=C(COc1ccccc1)Nc1cccc(-c2ccc(N3CCOCC3)nn2)c1	-73*	1	2	21	2
COc1ccc(-c2cc(C(F)(F)F)n3nc(C(=O)O)c(Cl)c3n2)cc1OC	-4	-2	0	/	9
CCOC(=O)c1c(CSC(=N)N)n(-c2ccc(C)cc2)c2cc(Br)c(OC(C)=O)cc12	25	39*	2	-5	-3
CSc1nc2c(cc1C#N)C(=O)CC(C)(C)C2	1	-1	3	-2	7
CCOC(=O)C1=C(SCC)c2cc3c(n2C1=O)CCCC3	-4	3	-1	-57*	-7
NC[C@@H]1O[C@H](C23CC4CC(CC(C4)C2)C3)Cc2c1ccc(O)c2O	-78*	118*	-5	31	88*
